These results are taken from PubChem BioAssay (NCI).

About 83,000 compounds went through this panel and 20% of them were active in at least one assay; those are over-represented in the sample as a whole.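 Single-dose data. Exposure time 48 hours. Values below 10 considered active.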 A number with no mark means an inactive call. Activity calls are given as the source filed them.

Among the test systems are DU-145 prostate; K-562 leukemia; MALME-3M melanoma; RXF 393 renal; SF-268 CNS; SF-295 CNS; SF-539 CNS; UACC-257 melanoma; HCT-15 colon; HT29 colon; SNB-75 CNS; SNB-19 CNS; U251 CNS; PC-3 prostate; SK-MEL-5 melanoma; UACC-62 melanoma; LOX IMVI melanoma; SK-MEL-28 melanoma; M14 melanoma; MDA-MB-231 breast.
Holding throughout (assay): NCI-60 one-dose screen, 48 h (100 = growth as untreated, 0 = no growth, -100 = all killed)
Details in all cases: 10 µM unless noted

As to `N#Cc1c(-c2ccc(Cl)cc2)nc(NCCO)[nH]c1=O`, the growth is 104% in the assay on DU-145 prostate; 103% in the assay on K-562 leukemia; 98.8% in the assay with MALME-3M melanoma; 116% in the assay with RXF 393 renal; 89.6% in the assay with SF-268 CNS; 95.3% in the assay on SF-295 CNS. Further, the growth in the assay on SF-539 CNS was 95.9%; in the assay on UACC-257 melanoma it was 107%; with HCT-15 colon it was 102%; with HT29 colon, 106%; with SNB-75 CNS, 81%; with SNB-19 CNS, 102%. The growth is 98.7% in the assay on U251 CNS; 92.4% in the assay on PC-3 prostate; 107% in the assay on SK-MEL-5 melanoma; 84.4% in the assay on UACC-62 melanoma; 97.3% with LOX IMVI melanoma; 112% with SK-MEL-28 melanoma.

As for `CSc1ccc2c(c1)c(CCN)c(C)n2Cc1ccc(Cl)c(Cl)c1`, the growth in the assay with DU-145 prostate was -89.4% (active); in the assay on K-562 leukemia, -66.1% (active); with MALME-3M melanoma it was -75.4% (active); in the assay on RXF 393 renal, -82.5% (active); in the assay on SF-268 CNS, -71.1% (active); in the assay with SF-295 CNS, -90.9% (active). Moreover, the growth in the assay on SF-539 CNS was -82.8% (active); in the assay with UACC-257 melanoma, -73.3% (active); in the assay with M14 melanoma it was -85% (active); in the assay with HCT-15 colon, -91.3% (active); in the assay on HT29 colon, -82.9% (active); in the assay with SNB-75 CNS it was -84.3% (active). Also, the growth is -75% (active) in the assay on SNB-19 CNS; -87.3% (active) in the assay with U251 CNS; -90% (active) with PC-3 prostate; -95.1% (active) in the assay on SK-MEL-5 melanoma; -89.6% (active) with UACC-62 melanoma; -89.7% (active) with LOX IMVI melanoma. Moreover, the growth with SK-MEL-28 melanoma was -65.6% (active).

Turning to `COc1ccc2[nH]c(-c3ccccc3)c(/C=C(\C#N)S(=O)(=O)c3ccccc3)c2c1`, the growth with DU-145 prostate was 70.1%; in the assay on K-562 leukemia it was 5.1% (active); in the assay on MALME-3M melanoma, 47.7%; with MDA-MB-231 breast it was 56.8%; with RXF 393 renal, 57.5%; with SF-268 CNS, 72.2%. Moreover, the growth in the assay on SF-295 CNS was 43.2%; in the assay on SF-539 CNS, 42.3%; in the assay on UACC-257 melanoma, 78.6%; with HCT-15 colon, 39.3%; in the assay on SNB-75 CNS, 48.1%; in the assay on SNB-19 CNS, 63.2%. Besides, the growth was 39% with U251 CNS; 49.6% in the assay with PC-3 prostate; 14.9% with SK-MEL-5 melanoma; 42.1% with UACC-62 melanoma; 61.2% in the assay on LOX IMVI melanoma; 53.4% with SK-MEL-28 melanoma.

As for `CN1C(=O)CNC(=O)[C@H](NC(=O)c2nc3ccccc3cc2O)CSSC[C@H]1C(=O)NCCCc1nc2ccccc2cc1O`, the growth was 42.3% in the assay with DU-145 prostate; 18.4% with K-562 leukemia; 110% in the assay on MALME-3M melanoma; 102% with RXF 393 renal; 49.5% in the assay with SF-268 CNS; 91.9% with SF-295 CNS. The growth in the assay with SF-539 CNS was 82%; in the assay with UACC-257 melanoma, 83.9%; with M14 melanoma, 14.3%; with HCT-15 colon, 93.3%; in the assay with HT29 colon, 17.7%; in the assay with SNB-75 CNS, 151%. Further, the growth in the assay with SNB-19 CNS is 100%; in the assay on U251 CNS, 69.1%; in the assay on PC-3 prostate it was 44.7%; in the assay with SK-MEL-5 melanoma it was 35.2%; in the assay on UACC-62 melanoma it was 18.9%; with LOX IMVI melanoma it was -52.4% (active). The growth in the assay with SK-MEL-28 melanoma was 61.9%.

In the case of `COc1cccc(/C=C2\C=C(c3ccccc3)N(Cc3ccccc3)C2=O)c1`, the growth is 93.9% in the assay with DU-145 prostate; 36.1% in the assay on K-562 leukemia; 98.2% with MALME-3M melanoma; 39.8% in the assay with RXF 393 renal; 56.2% with SF-268 CNS; 44.6% with SF-295 CNS. The growth in the assay with SF-539 CNS was 53.3%; in the assay with UACC-257 melanoma it was 83.3%; in the assay with M14 melanoma, 5.88% (active); with HCT-15 colon it was 38%; in the assay with HT29 colon, 82.2%; with SNB-75 CNS, 51.4%. For the same compound, the growth was 79.6% in the assay with SNB-19 CNS; 56.4% in the assay on U251 CNS; 33.9% in the assay on PC-3 prostate; 38% in the assay with UACC-62 melanoma; 49.2% in the assay on LOX IMVI melanoma; 79.9% in the assay with SK-MEL-28 melanoma.

For `COC(=O)[C@H](C)NC(=O)NC(=O)NC(=O)CI`, the growth was 84.5% in the assay on DU-145 prostate; 7.73% (active) in the assay on K-562 leukemia; -53.9% (active) with MALME-3M melanoma; 59.1% in the assay on RXF 393 renal; 82.6% in the assay with SF-268 CNS; 91.9% with SF-295 CNS. In addition, the growth is 94.6% in the assay with SF-539 CNS; 104% in the assay on UACC-257 melanoma; 58.5% in the assay with M14 melanoma; 51.4% with HCT-15 colon; 67.2% with HT29 colon; 112% in the assay on SNB-75 CNS. Also, the growth was 108% with SNB-19 CNS; 96.9% in the assay on U251 CNS; 86.7% in the assay with PC-3 prostate; 99.5% in the assay with SK-MEL-5 melanoma; 41.2% in the assay with UACC-62 melanoma; -66.2% (active) with LOX IMVI melanoma. Moreover, the growth with SK-MEL-28 melanoma was 48%.

For `COC1=C(C)C(=O)c2c(c(CCCl)c3n2CCC3O)C1=O` (stereo not drawn), the growth is 1.19% (active) with DU-145 prostate; 22% with K-562 leukemia; -55.7% (active) with MALME-3M melanoma; -53.7% (active) in the assay with RXF 393 renal; 9.6% (active) in the assay with SF-268 CNS; -12% (active) with SF-295 CNS. The growth in the assay on SF-539 CNS was -28.8% (active); in the assay on UACC-257 melanoma, -44.8% (active); in the assay on M14 melanoma it was -14.3% (active); in the assay with HCT-15 colon, 2.73% (active); with HT29 colon, -4.05% (active); in the assay with SNB-75 CNS it was -45.3% (active). The growth with SNB-19 CNS was 2.57% (active); in the assay on U251 CNS it was -3.61% (active); in the assay on PC-3 prostate it was -2.49% (active); with SK-MEL-5 melanoma it was -51% (active); with UACC-62 melanoma, -60.5% (active); with LOX IMVI melanoma, -23.5% (active).

As to `COc1ccc(-c2nnc(COc3ccc(Cl)cc3Cl)o2)cc1OC`, the growth in the assay with DU-145 prostate is 22.6%; in the assay on K-562 leukemia, 65.1%; with MALME-3M melanoma it was -1.79% (active); in the assay with RXF 393 renal, -56.7% (active); in the assay with SF-268 CNS, 45.7%; in the assay with SF-295 CNS, 23.5%. The growth with SF-539 CNS was 83.6%; in the assay on UACC-257 melanoma it was 37.7%; in the assay on M14 melanoma, 45%; in the assay with HCT-15 colon, 49.5%; in the assay with HT29 colon, 28.7%; in the assay with SNB-75 CNS, -42% (active). Besides, the growth is 44.6% in the assay with SNB-19 CNS; 37.2% in the assay on U251 CNS; 43.7% in the assay on PC-3 prostate; 28.2% with SK-MEL-5 melanoma; 43.7% in the assay with UACC-62 melanoma; 16.1% in the assay with LOX IMVI melanoma. Further, the growth in the assay with SK-MEL-28 melanoma is 67.2%.
